Reference: PubChem BioAssay AID1376 (SRMLSC, 2008)
The campaign covered roughly 220,000 compounds. About 530 (0.24%) were called active. Only a selection was taken, and actives are over-represented in it overall. Potency and affinity values are given separately. A number with no mark means an inactive call. Cut-off read from the data, not from the text of the source: active = inhibition above about 13%; inconclusive = no clear call, values can overlap the other calls; inactive = below that.

biological target: Bifunctional protein GlmU (Mycobacterium tuberculosis (strain ATCC 25618 / H37Rv)) (UniProt P9WMN3); assay: inhibition of mycobacterial GlmU enzyme – biochemical, glucosamine-1-phosphate acetyltransferase (AID 1376);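 note: 0% = complete reaction with vehicle and 100% = reaction without substrate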; conditions: M. tuberculosis GlmU acetyltransferase enzyme assay; stronger effect = higher value;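 tested at 30 µM in the primary screen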
Sequence (P9WMN3 whole entry, looked up): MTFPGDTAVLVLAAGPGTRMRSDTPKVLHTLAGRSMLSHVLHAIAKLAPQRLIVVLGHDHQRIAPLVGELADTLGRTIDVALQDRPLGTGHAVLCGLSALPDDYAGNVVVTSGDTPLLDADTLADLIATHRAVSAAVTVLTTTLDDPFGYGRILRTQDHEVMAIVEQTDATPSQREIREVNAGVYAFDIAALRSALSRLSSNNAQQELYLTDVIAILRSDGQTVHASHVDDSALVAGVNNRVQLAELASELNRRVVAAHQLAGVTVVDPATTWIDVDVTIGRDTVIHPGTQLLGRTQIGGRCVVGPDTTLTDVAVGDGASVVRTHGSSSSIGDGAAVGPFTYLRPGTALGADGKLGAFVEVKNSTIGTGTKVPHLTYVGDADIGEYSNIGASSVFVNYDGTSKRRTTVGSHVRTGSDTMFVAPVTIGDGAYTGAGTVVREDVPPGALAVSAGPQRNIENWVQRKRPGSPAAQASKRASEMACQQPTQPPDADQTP

Compared with COc1cc(Nc2ncnc(N)n2)cc(OC)c1OC, CCCNC(=O)Cn1cnc2sc(C(=O)Nc3cc(OC)c(OC)c(OC)c3)c(C)c2c1=O is lower in inhibition: 3.26% for the first, 1.29% for the second.

Compared with COc1ccc(NC(=O)CN2CCN(CC(=O)Nc3ccccc3F)CC2)cc1OC, CCN(c1ccccc1)S(=O)(=O)c1ccc(OC)c(NC(=O)CN(C)C)c1 is higher in inhibition: -7.08% for the first, -3.46% for the second.

Compared with COc1ccc(-n2c(C)cc(/C=C/c3nc(O)c([N+](=O)[O-])c(=O)[nH]3)c2C)cc1, O=c1[nH]c(/C=C\c2cccs2)nc(O)c1[N+](=O)[O-] is lower in inhibition: 10% for the first, 2.4% for the second.

Compared with O=C(Nc1ccc(F)cc1F)N1CCN(c2ncccn2)CC1, CCN1CCN(c2cc(C)c3cc(NC(=O)c4cnccn4)ccc3n2)CC1 is lower in inhibition: 1.49% for the first, -5.83% for the second.

Compared with CC(C)(C)OC(=O)N/N=C/c1c[nH]c2ccccc12, COC(=O)c1n[nH]nc1-c1ccccc1 is higher in inhibition: 2.23% for the first, 2.77% for the second.

Going from O=C(COc1cccnc1[N+](=O)[O-])Nc1ccc2c(c1)OC(F)(F)O2 to COc1cc(C(=O)Nc2ccncc2)c([N+](=O)[O-])cc1OC, the inhibition rises from 3.24% to 6.59%.

Going from O=C(NCc1ccc(F)cc1)C1CCCN(c2nc3ccsc3c(=O)s2)C1 (centres undefined) to O=C1NC(=O)N(Cc2ccc(F)cc2)C(=O)/C1=C/c1cccs1, the inhibition falls from 2.37% to -2.44%.

Compared with CCOC(=O)C1=C(c2ccccc2)NC(SCC(=O)NC2CCCCC2)=C(C#N)C1c1ccco1 (centres undefined), CCOC(=O)C1=C(N)OC2=C(C(=O)CCC2)C12C(=O)N(C)c1ccccc12 (centres undefined) is lower in inhibition: 2.37% for the first, 2.06% for the second.

Going from CCOc1ccc(/C=C2/SC(=O)NC2=S)cc1 to Cc1ccc(/C=C2\SC(=S)N(Cc3ccccc3)C2=O)o1, the inhibition rises from -3.11% to -1.65%.

First: O=C1N=C(N2CCOCC2)S/C1=C\c1ccc(-c2ccccc2Cl)o1
Second: O=C1/C(=C\c2ccc(-c3ccccc3Cl)o2)SC(=S)N1CC1CCCO1 (centres undefined)
The inhibition of the first is lower: 2.7% for the first, 7.34% for the second.

Going from O=C(Nc1cccc(NC(=O)c2nccc3ccccc23)c1)c1ccco1 to Cc1ccc(C)n1-c1cccc(NC(=O)c2ccccc2)c1, the inhibition rises from -1.26% to -0.99%.

Compared with O=C1c2ccccc2C(=O)N1OCc1ccc(Cl)cc1, Cc1nn(-c2ccc(Cl)cc2)c(NC(=O)C(C)C)c(-c2ccccc2)c1=O is lower in inhibition: -2.04% for the first, -2.2% for the second.

Going from C=CCN1C(=O)/C(=C/c2cccs2)C(=O)NC1=S to CN(C)c1ccc(/C=C2/C(=O)NC(=O)N(Cc3ccco3)C2=O)cc1, the inhibition falls from 4.18% to -4.04%.

Going from CCN(CC)c1ccc(/C=C2/C(=O)NC(=O)N(Cc3ccco3)C2=O)cc1 to CCCCCOc1ccc(C(=O)N(Cc2ccco2)C2CCS(=O)(=O)C2)cc1 (centres undefined), the inhibition rises from -0.51% to 2.23%.

Going from O=C(/C=C/c1ccco1)c1ccc(NC(=O)C23CC4CC(CC(C4)C2)C3)cc1 to O=C(O)c1cccc(N/N=C/c2cccs2)c1, the inhibition rises from -0.76% to 4.35%.

Compared with Cc1ccc(C)c(S(=O)(=O)NCCOC(=O)Nc2sc(=S)n(C)c2C)c1, CCOC(=O)C1=C(NC#N)OC(C)=C(C)C1c1ccc(O)cc1 (centres undefined) is lower in inhibition: 6.71% for the first, -6.11% for the second.

First: CCOC(=O)CNC(=O)CSc1nc(N)cc(N)n1
Second: Cc1c(C)n(C(=O)CSc2ncn[nH]2)c2ccccc12
The inhibition of the first is higher: 1.79% for the first, 1.07% for the second.

Compared with N#CC1=C(N)Oc2c(oc(CO)cc2=O)C1c1ccsc1 (centres undefined), CC1=CC(C)(C)N2C(=O)C3(C(C#N)=C(N)OC4=C3C(=O)CCC4)c3c(C)c(C)cc1c32 (centres undefined) is higher in inhibition: -2.69% for the first, 0.73% for the second.

First: COc1cc(/C=C2/SC(=Nc3ccc(O)cc3)NC2=O)cc(OC)c1O
Second: COc1cc(/C=C2\SC(=Nc3ccc(O)cc3)NC2=O)cc(OC)c1OC
The inhibition of the first is higher: 7% for the first, -1.9% for the second.

Compared with COc1ccccc1C1=NNC(=NCc2ccccc2)SC1, O=C(O)c1cccc(NN=C2c3ccccc3-c3ccccc32)c1 is higher in inhibition: -1.42% for the first, 1.86% for the second.

First: Cc1ccc(S(=O)(=O)N2CCN(c3ccccn3)CC2)cc1
Second: CC(C(=O)Nc1ccc(S(=O)(=O)N2CCCCC2)cc1)N1CCN(c2ccccn2)CC1 (centres undefined)
The inhibition of the first is higher: 3.12% for the first, 0.72% for the second.

Going from Cc1[nH]c2ccccc2c1C(=O)CSc1nc2ccccc2[nH]1 to Cn1c(Cn2c(=O)sc3ccccc32)nnc1SCC(=O)N1CCc2ccccc21, the inhibition falls from 2.48% to -3.8%.

Going from O=C1CCN(S(=O)(=O)c2ccccc2)CCN1CCOCc1ccc(F)cc1 to CC1(C)Cc2cccc(OCC(=O)N3CCN(S(=O)(=O)c4ccc(F)cc4)CC3)c2O1, the inhibition falls from -0.16% to -1.15%.

First: COc1ccc([N+](=O)[O-])c(S(=O)(=O)c2ccccc2)n1
Second: COC(=O)c1cc(-c2ccccc2)n[nH]1
The inhibition of the first is higher: 11.9% for the first, 1.61% for the second.

Compared with COc1nc(OC)nc(Oc2ccc(Cl)cc2[N+](=O)[O-])n1, O=C(Nc1cccc(-c2csc(Nc3ccc(Cl)cc3)n2)c1)c1cccc(C(F)(F)F)c1 is higher in inhibition: -2.5% for the first, 0.14% for the second.

Going from CC(C(=O)NN)n1nnc(N2CCOCC2)n1 (centres undefined) to Cc1ccc(C(=O)N/C(=C\c2ccccc2)C(=O)NCc2cccnc2)cc1, the inhibition rises from -4.73% to -0.7%.

With C=CCc1cc(/C=C/c2nc(O)c([N+](=O)[O-])c(=O)[nH]2)cc(OC)c1O the inhibition was 14.5% (active).
For O=C1NC(=S)N(Cc2ccco2)C(=O)/C1=C\c1cccs1, the inhibition was 96% (active).
With COc1cc(/C=C2\SC(=Nc3ccc(O)cc3)NC2=O)cc(OC)c1O the inhibition was 69.2% (active).
For CC(=O)Nc1ccc(S(=O)(=O)N2CCN(c3ccccn3)CC2)cc1, the inhibition was 14% (active).
CCOC(=O)C1=C(N)OC2=C(C(=O)CCC2)C12C(=O)N1c3c(ccc(C)c32)C(C)=CC1(C)C (centres undefined) was tested, and the inhibition was 14.7% (active).
In the case of COc1ccc([N+](=O)[O-])c(S(=O)(=O)c2ccc(Cl)cc2)n1, the inhibition was 13.8% (active).
In the case of COC(=O)c1[nH]nc(C(=O)OC(C)(C)C)c1-c1ccccc1, the inhibition was 13.6% (active).
